# Results as given in the supplement of paper PMC8728848.
# About 410 targets per protein were measured; listed, in parts, are those with the strongest signals and a random draw of the rest.
# B1: CpGal16 (Clavelina picta) (protein)
# chain: MAKMITNYVGKRIECIMVATDMMSTVFSLASATGDLPFYINFRQRENSIVMNTRVHGKWQYEKSQSSGGMNFYEPFRLVVEVRPSVFKVTVSTMGEEDGITFNLQYSQITIKPDEIVAMHLGYCNLRSELLVTDL
# Key:
# Assay in all cases: glycan array binding signal (z-score within array); higher = stronger binding
# Conditions in all cases: glycan notation: IUPAC condensed, linker removed
# Fuc(a1-2)Gal(b1-3)GlcNAc = target: Fuc(a1-2)Gal(b1-3)GlcNAc
# How it was run: (§1)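 The Consortium for Functional Glycomics database supplied 3228 glycan arrays, of which those lacking an available protein sequence were dropped. The binding signal, a within-array Z-score, was averaged across arrays of the same protein sequence and across linkers. Negative scores can be read as non-binding.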
# [1] = target: Fuc(a1-2)Gal(b1-3)GlcNAc(b1-3)Gal(b1-4)Glc
# How it was run: as §1
# [2] = target: Fuc(a1-2)Gal(b1-3)GlcNAc(b1-3)[Gal(b1-4)GlcNAc(b1-6)]Gal(b1-4)Glc
# How it was run: as §1
# [3] = target: Fuc(a1-2)Gal(b1-3)[Fuc(a1-4)]GlcNAc(b1-2)Man(a1-3)[Fuc(a1-2)Gal(b1-3)[Fuc(a1-4)]GlcNAc(b1-2)Man(a1-6)]Man(b1-4)GlcNAc(b1-4)[Fuc(a1-6)]GlcNAc(b1-4)[Fuc(a1-6)]GlcNAc
# How it was run: as §1
# [4] = target: Fuc(a1-2)Gal(b1-3)[Fuc(a1-4)]GlcNAc(b1-3)[Fuc(a1-3)[Gal(b1-4)]GlcNAc(b1-6)]Gal(b1-4)Glc
# How it was run: as §1
# Fuc(a1-2)Gal(b1-4)Glc6S = target: Fuc(a1-2)Gal(b1-4)Glc6S
# How it was run: as §1
# [5] = target: Fuc(a1-2)[Gal(a1-3)]Gal(b1-4)GlcNAc
# How it was run: as §1
# [6] = target: Fuc(a1-2)[Gal(a1-3)]Gal(b1-4)[Fuc(a1-3)]GlcNAc
# How it was run: as §1
# [7] = target: Fuc(a1-2)[GalNAc(a1-3)]Gal(b1-3)GlcNAc(b1-6)GalNAc
# How it was run: as §1
# [8] = target: Fuc(a1-2)[GalNAc(a1-3)]Gal(b1-4)GlcNAc(b1-2)Man(a1-3)[Fuc(a1-2)[GalNAc(a1-3)]Gal(b1-4)GlcNAc(b1-2)Man(a1-6)]Man(b1-4)GlcNAc(b1-4)[Fuc(a1-6)]GlcNAc
# How it was run: as §1
# [9] = target: Fuc(a1-2)[GalNAc(a1-3)]Gal(b1-4)GlcNAc(b1-3)Gal(b1-4)GlcNAc
# How it was run: as §1
# [10] = target: Fuc(a1-3)[Gal3S(b1-4)]GlcNAc6S
# How it was run: as §1
# [11] = target: Gal(a1-3)Gal(b1-3)[Fuc(a1-4)]GlcNAc(b1-2)Man(a1-3)[Gal(a1-3)Gal(b1-3)[Fuc(a1-4)]GlcNAc(b1-2)Man(a1-6)]Man(b1-4)GlcNAc(b1-4)GlcNAc
# How it was run: as §1
# Gal(b1-3)GlcNAc(b1-2)Man = target: Gal(b1-3)GlcNAc(b1-2)Man
# How it was run: as §1
# [12] = target: Gal(b1-3)GlcNAc(b1-2)Man(a1-3)[GlcNAc(b1-4)][Gal(b1-3)GlcNAc(b1-2)Man(a1-6)]Man(b1-4)GlcNAc(b1-4)GlcNAc
# How it was run: as §1
# [13] = target: Gal(b1-3)GlcNAc(b1-3)Gal(b1-4)GlcNAc(b1-2)Man(a1-3)[Gal(b1-3)GlcNAc(b1-3)Gal(b1-4)GlcNAc(b1-2)Man(a1-6)]Man(b1-4)GlcNAc(b1-4)GlcNAc
# How it was run: as §1
# [14] = target: Gal(b1-3)GlcNAc(b1-3)Gal(b1-4)GlcNAc(b1-2)[Gal(b1-3)GlcNAc(b1-3)Gal(b1-4)GlcNAc(b1-6)]Man(a1-6)[Gal(b1-3)GlcNAc(b1-3)Gal(b1-4)GlcNAc(b1-2)Man(a1-3)]Man(b1-4)GlcNAc(b1-4)[Fuc(a1-6)]GlcNAc
# How it was run: as §1
# [15] = target: Gal(b1-3)GlcNAc(b1-3)Gal(b1-4)GlcNAc(b1-3)Gal(b1-4)GlcNAc(b1-2)[Gal(b1-3)GlcNAc(b1-3)Gal(b1-4)GlcNAc(b1-3)Gal(b1-4)GlcNAc(b1-6)]Man(a1-6)[Gal(b1-3)GlcNAc(b1-3)Gal(b1-4)GlcNAc(b1-3)Gal(b1-4)GlcNAc(b1-2)Man(a1-3)]Man(b1-4)GlcNAc(b1-4)[Fuc(a1-6)]GlcNAc
# How it was run: as §1
# [16] = target: Gal(b1-3)GlcNAc(b1-3)Gal(b1-4)[Fuc(a1-3)]GlcNAc(b1-6)[Gal(b1-3)GlcNAc(b1-3)]Gal(b1-4)Glc
# How it was run: as §1
# [17] = target: Gal(b1-4)GlcNAc(b1-2)Man(a1-3)[GlcNAc(b1-4)][Gal(b1-4)GlcNAc(b1-2)Man(a1-6)]Man(b1-4)GlcNAc(b1-4)GlcNAc
# How it was run: as §1
# [18] = target: Gal(b1-4)GlcNAc(b1-3)Gal(b1-4)GlcNAc(b1-3)Gal(b1-4)GlcNAc(b1-2)Man(a1-3)[Gal(b1-4)GlcNAc(b1-3)Gal(b1-4)GlcNAc(b1-3)Gal(b1-4)GlcNAc(b1-2)Man(a1-6)]Man(b1-4)GlcNAc(b1-4)[Fuc(a1-6)]GlcNAc
# How it was run: as §1
# [19] = target: Gal(b1-4)GlcNAc(b1-3)Gal(b1-4)GlcNAc(b1-3)Gal(b1-4)GlcNAc(b1-2)[Gal(b1-4)GlcNAc(b1-3)Gal(b1-4)GlcNAc(b1-3)Gal(b1-4)GlcNAc(b1-6)]Man(a1-6)[Gal(b1-4)GlcNAc(b1-3)Gal(b1-4)GlcNAc(b1-3)Gal(b1-4)GlcNAc(b1-2)Man(a1-3)]Man(b1-4)GlcNAc(b1-4)[Fuc(a1-6)]GlcNAc
# How it was run: as §1
# [20] = target: Gal(b1-4)GlcNAc(b1-3)Gal(b1-4)GlcNAc(b1-3)Gal(b1-4)GlcNAc(b1-3)Gal(b1-4)GlcNAc(b1-3)Gal(b1-4)GlcNAc(b1-2)Man(a1-3)[Gal(b1-4)GlcNAc(b1-3)Gal(b1-4)GlcNAc(b1-3)Gal(b1-4)GlcNAc(b1-3)Gal(b1-4)GlcNAc(b1-3)Gal(b1-4)GlcNAc(b1-2)Man(a1-6)]Man(b1-4)GlcNAc(b1-4)[Fuc(a1-6)]GlcNAc
# How it was run: as §1
# [21] = target: Gal(b1-4)GlcNAc(b1-3)Gal(b1-4)GlcNAc(b1-3)GalNAc
# How it was run: as §1
# Gal(b1-6)Gal = target: Gal(b1-6)Gal
# How it was run: as §1
# [22] = target: Gal3S(b1-3)[Fuc(a1-4)]GlcNAc
# How it was run: as §1
# Gal6S(b1-3)GlcNAc = target: Gal6S(b1-3)GlcNAc
# How it was run: as §1
# Gal6S(b1-4)Glc6S = target: Gal6S(b1-4)Glc6S
# How it was run: as §1
# GalNAc3S(b1-4)GlcNAc3S = target: GalNAc3S(b1-4)GlcNAc3S
# How it was run: as §1
# [23] = target: GlcNAc(a1-3)Gal(b1-4)GlcNAc
# How it was run: as §1
# [24] = target: GlcNAc(a1-4)Gal(b1-4)GalNAc
# How it was run: as §1
# [25] = target: GlcNAc(a1-4)Gal(b1-4)GlcNAc(b1-3)Gal(b1-4)GlcNAc
# How it was run: as §1
# [26] = target: GlcNAc(b1-3)Gal(b1-4)GlcNAc(b1-3)[GlcNAc(b1-3)Gal(b1-4)GlcNAc(b1-3)]GalNAc
# How it was run: as §1
# [27] = target: GlcNAc(b1-4)GlcNAc(b1-4)GlcNAc(b1-4)GlcNAc(b1-4)GlcNAc
# How it was run: as §1
# Kdn(a2-6)Gal(b1-4)GlcNAc = target: Kdn(a2-6)Gal(b1-4)GlcNAc
# How it was run: as §1
# [28] = target: Man(a1-2)Man(a1-3)[Man(a1-2)Man(a1-6)]Man(a1-6)[Man(a1-2)Man(a1-2)Man(a1-3)]Man
# How it was run: as §1
# [29] = target: Neu5Ac(a2-3)Gal(b1-3)[GlcNAc(b1-6)]GalNAc
# How it was run: as §1
# [30] = target: Neu5Ac(a2-3)Gal(b1-3)[Neu5Ac(a2-6)]GlcNAc(b1-3)[Fuc(a1-3)[Gal(b1-4)]GlcNAc(b1-6)]Gal(b1-4)Glc
# How it was run: as §1
# [31] = target: Neu5Ac(a2-3)Gal(b1-4)GlcNAc
# How it was run: as §1
# [32] = target: Neu5Ac(a2-3)Gal(b1-4)GlcNAc(b1-6)[Neu5Ac(a2-3)Gal(b1-3)]GalNAc
# How it was run: as §1
# [33] = target: Neu5Ac(a2-3)Gal(b1-4)[Fuc(a1-3)]GlcNAc(b1-6)[Gal(b1-3)]GalNAc
# How it was run: as §1
# [34] = target: Neu5Ac(a2-6)Gal(b1-4)GlcNAc
# How it was run: as §1
# [35] = target: Neu5Ac(a2-6)Gal(b1-4)GlcNAc(b1-2)Man(a1-3)[Man(a1-6)]Man(b1-4)GlcNAc(b1-4)GlcNAc
# How it was run: as §1
# [36] = target: Neu5Ac(a2-6)Gal(b1-4)GlcNAc(b1-3)Gal(b1-4)[Fuc(a1-3)]GlcNAc(b1-3)Gal(b1-4)[Fuc(a1-3)]GlcNAc
# How it was run: as §1
# [37] = target: Neu5Ac(a2-6)Gal(b1-4)GlcNAc6S
# How it was run: as §1
# [38] = target: Neu5Ac(a2-6)GlcNAc(b1-4)GlcNAc(b1-4)GlcNAc
# How it was run: as §1
# [39] = target: Neu5Ac(a2-8)Neu5Ac(a2-8)Neu5Ac
# How it was run: as §1
binder,measurement,setting,value
B1,glycan array binding signal (z-score),Fuc(a1-2)Gal(b1-3)GlcNAc,2.93
same,glycan array binding signal (z-score),[1],3.11
same,glycan array binding signal (z-score),[2],2.79
same,glycan array binding signal (z-score),[3],-0.402
same,glycan array binding signal (z-score),[4],-0.394
same,glycan array binding signal (z-score),Fuc(a1-2)Gal(b1-4)Glc6S,3.43
same,glycan array binding signal (z-score),[5],-0.113
same,glycan array binding signal (z-score),[6],-0.434
same,glycan array binding signal (z-score),[7],3.13
same,glycan array binding signal (z-score),[8],0.044
same,glycan array binding signal (z-score),[9],2.86
same,glycan array binding signal (z-score),[10],-0.265
same,glycan array binding signal (z-score),[11],-0.202
same,glycan array binding signal (z-score),Gal(b1-3)GlcNAc(b1-2)Man,0.015
same,glycan array binding signal (z-score),[12],2.87
same,glycan array binding signal (z-score),[13],3.83
same,glycan array binding signal (z-score),[14],3.99
same,glycan array binding signal (z-score),[15],4.48
same,glycan array binding signal (z-score),[16],3.33
same,glycan array binding signal (z-score),[17],-0.358
same,glycan array binding signal (z-score),[18],0.953
same,glycan array binding signal (z-score),[19],1.44
same,glycan array binding signal (z-score),[20],1.28
same,glycan array binding signal (z-score),[21],-0.168
same,glycan array binding signal (z-score),Gal(b1-6)Gal,-0.407
same,glycan array binding signal (z-score),[22],-0.266
same,glycan array binding signal (z-score),Gal6S(b1-3)GlcNAc,-0.282
same,glycan array binding signal (z-score),Gal6S(b1-4)Glc6S,-0.12
same,glycan array binding signal (z-score),GalNAc3S(b1-4)GlcNAc3S,0.397
same,glycan array binding signal (z-score),[23],-0.249
same,glycan array binding signal (z-score),[24],-0.312
same,glycan array binding signal (z-score),[25],-0.32
same,glycan array binding signal (z-score),[26],-0.168
same,glycan array binding signal (z-score),[27],-0.348
same,glycan array binding signal (z-score),Kdn(a2-6)Gal(b1-4)GlcNAc,-0.352
same,glycan array binding signal (z-score),[28],-0.232
same,glycan array binding signal (z-score),[29],-0.388
same,glycan array binding signal (z-score),[30],-0.357
same,glycan array binding signal (z-score),[31],-0.378
same,glycan array binding signal (z-score),[32],-0.324
same,glycan array binding signal (z-score),[33],0.134
same,glycan array binding signal (z-score),[34],-0.456
same,glycan array binding signal (z-score),[35],-0.395
same,glycan array binding signal (z-score),[36],-0.419
same,glycan array binding signal (z-score),[37],-0.303
same,glycan array binding signal (z-score),[38],-0.261
same,glycan array binding signal (z-score),[39],-0.39
